# Laboratory results from the supplement of paper PMC10849652.
# Of roughly 7,900 targets only a part is listed; those with a hit were picked by preference. About 0.6% of all pairs of compound and target were hits. Unmarked numbers belong to inactive results.
# How the values were obtained:
# Assay in all cases: log2 fold change, soluble protein after heating vs DMSO (PISA); higher = thermal stabilisation; K562 cells, 10 uM, 30 min; active = over 0.2 and 3.5 SD of the protein, either way, in both replicates (recomputed)
# [1] = compound: C1COCCN1CCN2C3=CC=CC=C3N=C2NC(=O)C4=CC(=CC=C4)[N+](=O)[O-] [IRAK-1-4 Inhibitor I]
# How it was run: (§1)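 Aliquots of K562 cells (2×10^6 cells/mL) treated with 10 μM compound for 30 min were heated for 3 min over 48°C-58°C. After pooling and extraction in PBS with 0.5% NP-40 at 4°C, soluble protein from a 21,000xg, 90 min spin was quantified by TMTpro 16plex LC-MS/MS with channel sums equalised. Thermal stability is expressed against control samples, from duplicates, as a log2 fold change.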
# [2] = compound: C=CC(=O)N1CCC[C@@H](n2nc(-c3ccc(Oc4ccccc4)cc3)c3c(N)ncnc32)C1 [ibrutinib]
# How it was run: as §1
# [3] = compound: CC(=O)c1cnc2ccc(-c3cc(Cl)c(O)c(Cl)c3)nc2c1N[C@H]1CC[C@H](CN(C)C)CC1
# How it was run: as §1
# [4] = compound: CC(C)(C)Cn1c(N)nc2ccc(-c3[nH]c(C(C)(C)C)nc3-c3ccc(F)cc3)nc21 [ralimetinib]
# How it was run: as §1
# [5] = compound: CC(C)(O)CC(=O)NCCn1ccc2ncnc(Nc3ccc(Oc4cccc(C(F)(F)F)c4)c(Cl)c3)c21
# How it was run: as §1
# [6] = compound: CC(C)C1=C2N=C(C=C(N2N=C1)NCC3=CC=CC=C3)NCCCCCCN
# How it was run: as §1
# [7] = compound: CC(C)C[C@@H](C=O)NC(=O)[C@H](CC(C)C)NC(=O)[C@H](CC(C)C)NC(=O)OCc1ccccc1
# How it was run: as §1
# [8] = compound: CC(C)N(C[C@H]1O[C@@H](n2cnc3c(N)ncnc32)[C@H](O)[C@@H]1O)[C@H]1C[C@@H](CCc2nc3cc(C(C)(C)C)ccc3[nH]2)C1 [pinometostat]
# How it was run: as §1
# [9] = compound: CC1=C(C(CC(=O)N1)C2=CC=C(C=C2)C(F)(F)F)C(=O)NC3=C(C=C4C(=C3)C=NN4)F
# How it was run: as §1
# [10] = compound: CC1=C(C2=C(C=C1)C(=O)C3=CC=CC=C3N2CCCN)C
# How it was run: as §1
# [11] = compound: CC1=C(C=C(C=C1)NC(=O)C2=CC(=CC=C2)C(C)(C)C#N)NC3=CC4=C(C=C3)N=CN(C4=O)C
# How it was run: as §1
# [12] = compound: CC1=C(C=C(C=C1)NC(=O)C2=CC(=CC=C2)N(C)C)NC(=O)C3=CC=C(C=C3)O
# How it was run: as §1
# [13] = compound: CC1=NC(=CC=C1)C2=C(N=C(N2)C(C)(C)C)C3=CC4=NC=CN=C4C=C3
# How it was run: as §1
# [14] = compound: CCCCN(Cc1ccc(C(=O)NO)cc1)C(=O)Nc1ccccc1 [Nexturastat A]
# How it was run: as §1
# [15] = compound: CCCS(=O)(=O)Nc1ccc(F)c(C(=O)c2c[nH]c3ncc(-c4ccc(Cl)cc4)cc23)c1F [vemurafenib]
# How it was run: as §1
# [16] = compound: CCCc1cc(C)[nH]c(=O)c1CNC(=O)c1cc(-c2ccnc(N3CCN(C)CC3)c2)cc2c1cnn2C(C)C
# How it was run: as §1
# [17] = compound: CCN(CC)Cc1ccc2cc(COC(=O)Nc3ccc(C(=O)NO)cc3)ccc2c1 [givinostat]
# How it was run: as §1
# [18] = compound: CCN(CCCOc1ccc2c(Nc3cc(CC(=O)Nc4cccc(F)c4)[nH]n3)ncnc2c1)CCOP(=O)(O)O [barasertib]
# How it was run: as §1
# [19] = compound: CC1=CC=C(C=C1)SC2=C3C=C(SC3=CN=C2)C(=O)N
# How it was run: as §1
# [20] = compound: CCCS(=O)(=O)Nc1ccc(F)c(C(=O)c2c[nH]c3ncc(Cl)cc23)c1F
# How it was run: as §1
# UniProt Q9UK23, sequence (Q9UK23 whole entry, looked up): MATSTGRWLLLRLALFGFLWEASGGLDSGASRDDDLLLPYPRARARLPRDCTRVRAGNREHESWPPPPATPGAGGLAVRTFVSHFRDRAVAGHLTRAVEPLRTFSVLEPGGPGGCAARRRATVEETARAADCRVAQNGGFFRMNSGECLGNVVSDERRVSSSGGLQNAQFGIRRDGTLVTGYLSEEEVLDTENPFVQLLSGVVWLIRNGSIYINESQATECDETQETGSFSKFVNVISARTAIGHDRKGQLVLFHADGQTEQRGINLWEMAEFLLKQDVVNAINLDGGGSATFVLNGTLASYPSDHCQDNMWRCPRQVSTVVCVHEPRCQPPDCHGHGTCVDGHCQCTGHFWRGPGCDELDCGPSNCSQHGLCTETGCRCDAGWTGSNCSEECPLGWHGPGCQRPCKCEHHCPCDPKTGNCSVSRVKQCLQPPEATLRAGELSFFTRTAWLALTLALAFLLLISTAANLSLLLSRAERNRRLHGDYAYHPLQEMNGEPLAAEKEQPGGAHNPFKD
# UniProt P52701, sequence (P52701 whole entry, looked up): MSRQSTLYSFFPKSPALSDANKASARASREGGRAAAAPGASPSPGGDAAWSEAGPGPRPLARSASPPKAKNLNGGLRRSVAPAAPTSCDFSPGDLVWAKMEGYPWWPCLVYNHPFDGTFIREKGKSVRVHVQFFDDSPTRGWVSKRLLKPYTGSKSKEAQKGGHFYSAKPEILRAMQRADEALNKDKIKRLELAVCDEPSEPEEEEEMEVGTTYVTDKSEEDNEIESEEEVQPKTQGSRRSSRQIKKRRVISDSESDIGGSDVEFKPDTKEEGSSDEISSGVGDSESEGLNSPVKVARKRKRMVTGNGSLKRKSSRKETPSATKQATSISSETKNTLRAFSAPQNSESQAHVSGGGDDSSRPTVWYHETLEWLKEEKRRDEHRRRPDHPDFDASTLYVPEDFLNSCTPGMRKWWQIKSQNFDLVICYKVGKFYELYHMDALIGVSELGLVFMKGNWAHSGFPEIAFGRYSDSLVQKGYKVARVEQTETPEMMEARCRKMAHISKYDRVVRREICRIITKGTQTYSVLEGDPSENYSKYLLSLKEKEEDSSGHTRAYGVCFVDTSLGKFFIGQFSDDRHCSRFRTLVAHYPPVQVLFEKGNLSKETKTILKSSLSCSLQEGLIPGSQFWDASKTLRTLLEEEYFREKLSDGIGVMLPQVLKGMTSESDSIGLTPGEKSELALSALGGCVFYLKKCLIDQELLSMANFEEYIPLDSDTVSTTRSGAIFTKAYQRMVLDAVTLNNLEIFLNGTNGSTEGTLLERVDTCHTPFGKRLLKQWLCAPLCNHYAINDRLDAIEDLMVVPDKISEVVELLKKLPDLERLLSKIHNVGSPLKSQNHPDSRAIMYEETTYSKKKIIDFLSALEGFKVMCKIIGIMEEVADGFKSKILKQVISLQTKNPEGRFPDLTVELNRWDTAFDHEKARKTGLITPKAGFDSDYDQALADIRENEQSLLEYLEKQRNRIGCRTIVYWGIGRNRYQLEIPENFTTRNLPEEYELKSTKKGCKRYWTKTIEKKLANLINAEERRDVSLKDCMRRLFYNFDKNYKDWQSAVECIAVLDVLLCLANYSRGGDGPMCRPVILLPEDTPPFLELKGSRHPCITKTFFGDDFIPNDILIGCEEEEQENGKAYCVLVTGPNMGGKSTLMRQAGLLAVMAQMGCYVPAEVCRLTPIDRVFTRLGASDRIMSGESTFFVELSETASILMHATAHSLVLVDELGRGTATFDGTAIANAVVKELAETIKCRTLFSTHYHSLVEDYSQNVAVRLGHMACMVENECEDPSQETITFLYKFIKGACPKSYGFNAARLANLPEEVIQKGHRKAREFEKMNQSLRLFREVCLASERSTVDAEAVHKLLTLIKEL
# UniProt Q9BT67, sequence (Q9BT67 whole entry, looked up): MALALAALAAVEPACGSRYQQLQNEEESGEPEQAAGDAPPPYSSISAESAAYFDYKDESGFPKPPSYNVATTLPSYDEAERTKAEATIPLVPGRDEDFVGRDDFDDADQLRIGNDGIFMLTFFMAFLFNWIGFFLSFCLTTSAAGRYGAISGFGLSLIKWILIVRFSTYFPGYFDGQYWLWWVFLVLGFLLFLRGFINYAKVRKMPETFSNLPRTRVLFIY
# UniProt Q4G0T1, sequence (Q4G0T1 whole entry, looked up): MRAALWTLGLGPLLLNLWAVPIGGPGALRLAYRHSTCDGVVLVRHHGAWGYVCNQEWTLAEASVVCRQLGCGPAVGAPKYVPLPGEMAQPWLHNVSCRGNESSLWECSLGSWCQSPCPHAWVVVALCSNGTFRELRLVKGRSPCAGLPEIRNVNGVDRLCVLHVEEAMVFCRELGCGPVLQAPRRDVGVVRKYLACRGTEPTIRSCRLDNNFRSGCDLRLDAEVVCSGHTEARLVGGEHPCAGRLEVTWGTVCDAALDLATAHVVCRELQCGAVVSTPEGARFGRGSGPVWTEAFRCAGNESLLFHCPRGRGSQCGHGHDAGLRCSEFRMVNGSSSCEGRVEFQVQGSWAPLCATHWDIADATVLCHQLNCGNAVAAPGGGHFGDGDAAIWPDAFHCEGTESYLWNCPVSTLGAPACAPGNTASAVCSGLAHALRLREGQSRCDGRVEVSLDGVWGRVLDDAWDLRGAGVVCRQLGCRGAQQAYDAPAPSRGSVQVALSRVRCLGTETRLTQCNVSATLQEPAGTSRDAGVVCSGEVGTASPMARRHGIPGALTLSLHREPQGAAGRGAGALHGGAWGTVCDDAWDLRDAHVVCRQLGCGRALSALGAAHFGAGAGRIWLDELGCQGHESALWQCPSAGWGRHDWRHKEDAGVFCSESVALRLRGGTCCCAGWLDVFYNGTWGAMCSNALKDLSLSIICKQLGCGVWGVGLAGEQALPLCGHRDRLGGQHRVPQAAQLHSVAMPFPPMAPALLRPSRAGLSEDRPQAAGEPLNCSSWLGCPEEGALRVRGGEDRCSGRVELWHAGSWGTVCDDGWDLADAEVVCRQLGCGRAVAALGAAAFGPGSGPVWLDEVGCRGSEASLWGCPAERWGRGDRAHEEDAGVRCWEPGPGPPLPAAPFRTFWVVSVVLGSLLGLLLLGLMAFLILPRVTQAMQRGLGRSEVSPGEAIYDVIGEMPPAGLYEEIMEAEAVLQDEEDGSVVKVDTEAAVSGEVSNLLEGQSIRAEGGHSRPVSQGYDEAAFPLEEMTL
# UniProt P48645, sequence (P48645 whole entry, looked up): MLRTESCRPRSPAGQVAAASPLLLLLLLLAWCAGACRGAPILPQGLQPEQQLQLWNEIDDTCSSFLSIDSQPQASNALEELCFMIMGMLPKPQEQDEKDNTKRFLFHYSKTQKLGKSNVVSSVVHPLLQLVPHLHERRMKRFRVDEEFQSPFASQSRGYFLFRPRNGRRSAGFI
# UniProt Q9Y6R0, sequence (Q9Y6R0 whole entry, looked up): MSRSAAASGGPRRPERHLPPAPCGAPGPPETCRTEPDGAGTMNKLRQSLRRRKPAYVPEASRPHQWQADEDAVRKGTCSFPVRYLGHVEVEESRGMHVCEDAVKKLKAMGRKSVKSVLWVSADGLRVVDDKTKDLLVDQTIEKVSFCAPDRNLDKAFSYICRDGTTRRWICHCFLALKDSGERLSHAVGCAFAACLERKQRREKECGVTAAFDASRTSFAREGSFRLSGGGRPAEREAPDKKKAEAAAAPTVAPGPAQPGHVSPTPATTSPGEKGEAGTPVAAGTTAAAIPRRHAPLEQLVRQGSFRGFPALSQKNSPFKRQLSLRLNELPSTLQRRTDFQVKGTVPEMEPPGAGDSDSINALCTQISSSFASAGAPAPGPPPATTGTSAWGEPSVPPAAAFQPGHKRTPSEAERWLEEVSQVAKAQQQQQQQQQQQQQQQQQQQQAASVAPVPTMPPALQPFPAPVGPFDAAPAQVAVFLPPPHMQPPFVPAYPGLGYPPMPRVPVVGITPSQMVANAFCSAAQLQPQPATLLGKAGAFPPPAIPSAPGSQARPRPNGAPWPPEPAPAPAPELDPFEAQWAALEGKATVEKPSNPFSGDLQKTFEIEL
# UniProt O75607, sequence (O75607 whole entry, looked up): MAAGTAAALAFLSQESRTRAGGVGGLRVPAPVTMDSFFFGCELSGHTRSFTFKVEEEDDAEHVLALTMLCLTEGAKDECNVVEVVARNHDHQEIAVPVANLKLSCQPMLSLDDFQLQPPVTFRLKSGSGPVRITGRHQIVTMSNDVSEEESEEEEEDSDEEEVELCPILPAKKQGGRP
Target,log2 fold change [1],log2 fold change [2],log2 fold change [3],log2 fold change [4],log2 fold change [5],log2 fold change [6],log2 fold change [7],log2 fold change [8],log2 fold change [9],log2 fold change [10],log2 fold change [11],log2 fold change [12],log2 fold change [13],log2 fold change [14],log2 fold change [15],log2 fold change [16],log2 fold change [17],log2 fold change [18],log2 fold change [19],log2 fold change [20]
NDFIP1 (UniProt Q9BT67),-0.135,-0.083,0.146,0.084,-0.401,-1.2 (active),0.302,0.048,0.241,0.152,-0.366,-0.125,-0.1,0.048,0.268,-0.15,-0.046,-0.011,,
NMU (UniProt P48645),-0.052,0.027,0.034,0.063,0.011,0.123,0.313,-0.106,0.03,-0.174,,-0.052,0.411 (active),0.283,0.067,,0.001,0.002,0.09,-0.127
NPM3 (UniProt O75607),-0.057,-0.016,-0.004,0.045,,0.078,0.053,0.052,0.088,-0.521 (active),0.003,-0.004,-0.056,,-0.04,-0.015,0.019,-0.083,-0.005,0.041
NUP160 (UniProt Q12769),-0.03,-0.041,-0.13,-0.002,-0.032,-0.137,-0.01,0.058,0.001,-0.012,0.006,0.037,0.017,-0.037,-0.01,0.002,0.018,0.062,0.023,0.083
NA isoform 3 (UniProt Q4G0T1),0.007,-0.1,-0.146,-0.118,,-0.022,0.155,-0.043,0.079,-0.109,-0.007,0.035,-0.057,,0.005,-0.012,-0.009,0.179,0.008,-0.077
NUMBL (UniProt Q9Y6R0),0.144,-0.032,-0.349 (active),-0.032,0.044,-0.026,0.162,0.111,-0.024,,0.011,-0.045,-0.081,0.121,-0.144,0.249,0,0.069,-0.018,-0.005
NAGPA (UniProt Q9UK23),-0.078,0.228,-0.014,,0.03,0.112,,0.052,0.083,-0.062,-0.028,,0.054,-0.131,,-0.066,0.002,-0.133,-0.004,-0.067
MRPL50 (UniProt Q8N5N7),-0.036,0.052,0.036,0.315,-0.001,-0.014,-0.203,-0.01,0.04,0.16,-0.09,-0.04,-0.031,0.208,0.034,-0.058,0.05,-0.057,0.175,0.244
MSH6 (UniProt P52701),-0.18,-0.088,-0.121,-0.024,-0.299,-0.544,0.039,-0.005,0.053,0.884 (active),0.076,-0.078,0.108,-0.049,0.119,0.03,0.35,0.171,0.112,0.194
